# The sample as a whole holds a higher share of hits than the screen did.
# Tgondii IFNg: T. gondii growth inhibition with IFN-gamma, primary screen, cell-based; 3.8% of 69,000 active; activity change, negative = inhibition, % (no concentration beside the values); Toxoplasma gondii growth in IFN-gamma-treated host cells; stronger effect = lower value; in the data active means activity change below about -70%, passing the limit was not always enough;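 further: host cells are HeLa cells infected with Toxoplasma gondii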
# * marks the source's active call; other numbers are inactive results; i = inactive; ! = not confirmed by another sample.
SMILES,Tgondii IFNg
Clc1ccc(C(Cn2ccnc2)OCc2csc3c(Cl)cccc23)c(Cl)c1 (centres undefined),-79.2*
Cc1cc2nc(C)n(CC(=O)N(CCN(C)C)Cc3ccc4c(c3)OCO4)c2cc1C,-14.3
CN(Cc1cc(-c2ccccc2)no1)Cc1nccn1C,12.8
Cc1ccc(C)c(NC(=O)Cn2ncc3c(N4CCN(c5ccccn5)CC4)ncnc32)c1,-3.1
CN(CC1(CO)CCCC1)C(=O)Cc1ccncc1,27.7
CCOC(=O)c1cnc2oc3ccc(O)cc3c2c1-c1ccccc1,13.7
CCCCOc1ccc(CNC(=O)Cn2ncc3c(N4CCCCCC4)ncnc32)cc1,-98.5*
Cc1ccc(C)c(-c2nc(CSc3nc4c(=O)[nH]cnc4n3-c3ccccc3)c(C)o2)c1,-79.9*
O=C(Cn1ncc2c(N3CCCCCC3)ncnc21)N1CCN(c2ccccc2)CC1,-49.5
Cc1ccc2c(c1C)-n1cccc1C1(CCN(C(=O)CC3CCCCC3)CC1)N2,27.4
OC1CCN(CCn2ccnc2-c2cccc3c2oc2ccccc23)CC1,8.5
COCCN1C(=O)CCc2cc(NC(C)=O)ccc21,-28.0
Cc1ccc(CN2C[C@H]3CN(c4cnn(C)c4)C(=O)[C@H]3C2)s1,-3.3
CSCCC(=O)N(Cc1ccsc1)CC(C)C,-6.5
COc1ccc2[nH]cc(CCNC(=O)c3cc(C)nc4c3c(=O)n(C)c(=O)n4C)c2c1,84.4
COc1ccc(Cn2nnnc2CN2CCN(c3ccc(F)cc3)CC2)cc1,7.5
COC(=O)c1cnc(SCC(=O)Nc2cccc(Cl)c2)n1C,34.3
O=C(CN1C(=O)CCc2cc(Br)ccc21)NCCC1=CCCCC1,59.7
Cc1oc(-c2ccc(C(=O)NCCc3cnc[nH]3)cc2)nc1CN1CCN(c2ccccc2)CC1,-110.5*
O=C(O)c1ccc(COCc2ccc(C(=O)O)o2)o1,-13.5
CC(=O)Nc1cccc(C(=O)N(Cc2ccsc2)CC(C)C)c1,-79.4*
CN(C)Cc1cc(-c2ccc(CNC(=O)c3cc(C(C)(C)C)nn3C)cc2)nn1C,-58.9
FC(F)(F)c1cc2[nH]c(=S)[nH]c2cc1Cl,-92.9*
CN(CC(=O)Nc1ccc(CN2CCCCCC2)cc1)C1CCS(=O)(=O)C1 (centres undefined),-9.8
Cc1cccc(OCC(=O)N2CCC3(CC2)Nc2ccc(Cl)cc2-n2cccc23)c1,-107.5*
SMILES,Tgondii IFNg
CC(=O)N1CCOCC12CCN(Cc1csc(C)n1)CC2,2.2
CC1(C)C(=O)N=C2c3ccccc3C(=O)C(=O)C21 (centres undefined),-87.9*
CCN1CCCC(C)(C(=O)Nc2ccc(OC)c(NC(=O)c3ccco3)c2)C1 (centres undefined),1.4
C=CC(=O)Nc1ccc2c(c1)C1(CCOCC1)C(=O)N2c1ccsc1,-30.6
C[C@H](CO)N1C[C@H](C)[C@@H](CN(C)Cc2ccc(Oc3ccccc3)cc2)Oc2c(NC(=O)CCC(F)(F)F)cccc2C1=O,-64.9
CC(C)n1cnc(-c2cc(C(=O)C3CC3)c3ccccn23)c1,66.2
COCCN1C(=O)CCc2cc(NC(=O)Cc3ccccc3C)ccc21,61.3
CCOc1ccc(-c2nc(CN(C)S(=O)(=O)c3ccc(C)c(C)c3)c(C)o2)cc1,-102.3*
Cc1ccc(C)c(-c2coc(-c3ccc(NC(=O)C(C)C)cc3)n2)c1,-32.0
CC(c1ccon1)N(C)C(=O)c1cc(-c2ccncc2)nc2ccccc12 (centres undefined),-11.4
COc1ccc(CN2CC3CC(C(=O)NCc4cccnc4)C(C2)O3)cc1 (centres undefined),6.3
CC1CN(C(=O)Nc2cccc(F)c2)CCC12CCC(C(=O)N(C)C)O2 (centres undefined),12.0
Cc1ccc(NC(=O)c2c(O)c3ccccc3n(-c3ccccc3)c2=O)c(C)c1,-11.1
COc1ccc(F)cc1-c1ccccc1CC1(C(=O)NCc2cccs2)CCOCC1,-2.6
CC(C)NC(=O)N1CCOCC2(CCN(Cc3nccs3)C2)C1 (centres undefined),14.3
Cn1ccnc1CN1CCC2(CC1)CCN(C(=O)c1ccccc1)C2,4.9
Cc1noc(-c2ccccc2OCC(=O)O)n1,61.8
CC(C)C1CN(C(=O)c2ccccc2F)CCC(=O)N1Cc1ccc(F)cc1 (centres undefined),0.2
CN1C(=O)C2(NCCc3c2[nH]c2ccc(Cl)cc32)c2cc(Br)ccc21 (centres undefined),-8.7
CCCCOc1ccccc1-c1cc2c(=O)n(Cc3nc(-c4ccccc4C)oc3C)ccn2n1,31.8
CN(C)C(=O)N1CCCC2(COCCN(c3cnccn3)C2)C1 (centres undefined),65.9
COc1cc(C2c3c([nH]c(=O)[nH]c3=O)Nc3ccc4ccccc4c32)ccc1OC(C)=O (centres undefined),-112.0*
Cc1oc(-c2ccc(NC(=O)c3ccc(Cl)cc3)cc2)nc1Cn1cccn1,-85.0*
COc1ccc(C(=O)Nc2nnc(C(c3ccccc3)c3ccccc3)s2)cn1,-0.2
Cc1n[nH]c(C)c1CCC(=O)NCc1cccnc1N1CCCN(C)CC1,4.6

# Compound activity deposited in PubChem by Broad Institute.
